In general, AC50 refers to the concentration at which the activity in the assay is half-maximal.

Consider one compound from PubChem BioAssay (EPA / NIEHS).

SMILES strings stand for the structures. Records with an inconclusive call do not appear. Activity calls are given as the source filed them. Rule for the calls, unless noted: active = hit-call score of the fitted dose curve at least 0.9, where 1 is the maximum; inactive = score below 0.9.

Assay [1] in a line: CCTE_Mundy_HCI_Cortical_Synap_Neur_Matur_NeuriteLength: CCTE's Synaptogenesis and Neurite Maturation Assay in rat cortical cells for Neurite Length, Mundy Lab (AID 2284214). The gist of the method: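 Neurite length quantified by automated high-content imaging of MAP2, synaptophysin and Hoechst staining. Rat cortical cells received chemical from DIV 7 to DIV 12 […], glial growth arrested by AraC at DIV 5; DMSO baseline.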

The nature of assay [2]: CCTE_Mundy_HCI_Cortical_Synap_Neur_Matur_SynapseCount: CCTE's Synaptogenesis and Neurite Maturation Assay in rat cortical cells for Synapse Count, Mundy Lab (AID 2284218). A digest of the protocol: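 High-content imaging of synaptophysin puncta per MAP2-positive neuron (Hoechst nuclei) in rat cortical cells exposed DIV 7–12 after glial arrest with AraC at DIV 5; decrease relative to DMSO scored.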

The nature of assay [3]: CCTE_Mundy_HCI_Cortical_Synap_Neur_Matur_NeuriteCount: CCTE's Synaptogenesis and Neurite Maturation Assay in rat cortical cells for Neurite Count, Mundy Lab (AID 2284222). The gist of the method:
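In this multiplexed morphology readout, rat primary cortical neurons are fixed at DIV 12 following dosing at DIV 7 and stained for MAP2, synaptophysin and nuclei. High-content image analysis yields neurite count.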

The nature of assay [4]: CCTE_Mundy_HCI_Cortical_Synap_Neur_Matur_CellBodySpotCount: CCTE's Synaptogenesis and Neurite Maturation Assay in rat cortical cells for Cell Body Spot Count, Mundy Lab (AID 2284223). The gist of the method:
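High-content imaging counts synaptophysin puncta on neuronal cell bodies per neuron after MAP2/synaptophysin immunostaining. Rat primary cortical cells, glia arrested with AraC at DIV 5, were exposed DIV 7–12; signal decrease measured against DMSO.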

Assay [5] in a line: CCTE_Mundy_HCI_hNP1_Pro_ResponderAvgInten: CCTE's Proliferation Assay in human neuroprogenitor cells, Mundy Lab (AID 2284224; active = hit-call score of the fitted dose curve at least 0.9, where 1 is the maximum;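 note: human neural progenitor cells hNP1 derived from WA09 embryonic stem cells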). A digest of the protocol:
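Proliferation was scored as BrdU labelling intensity in human neural progenitors derived from WA09 embryonic cells, measured 26.25 hours after chemical dosing. Activity was fitted relative to DMSO.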

Assay [6] is described as follows: UKN2_HCS_IMR90_cell_viability: Viability Assessment in the University of Konstanz (UKN) Leist Lab Neural Crest Cell Migration Assay in human induced IMR90 Pluripotent Stem Cells (UKN2) (AID 2284233).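 Note: cells exposed to compound for 24 h after a 24 h migration phase.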 A digest of the protocol: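 After calcein-AM/Hoechst staining, viability is quantified by high-content fluorescence imaging, relative to DMSO, in iPSC (IMR90)-derived neural crest cells. Exposure lasts 24 h, starting after a 24 h migration period on PLO/laminin/fibronectin coating.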

The nature of assay [7]: CCTE_Mundy_HCI_Cortical_NOG_NeuronCount: CCTE's Neurite Outgrowth Assay in rat cortical cells for Neuron Count, Mundy Lab (AID 2284236; active = hit-call score of the fitted dose curve at least 0.9, where 1 is the maximum;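 note: neurons counted by imaging betaIII-tubulin and Hoechst stained cortical cells; cells exposed to compound for about 48 hours before fixation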). The gist of the method: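 Read-out: neuron number by high-content imaging of betaIII-tubulin (Alexa Fluor-488) and Hoechst-labelled rat primary cortical cells.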
Assay [8] can be described thus: CCTE_Mundy_HCI_Cortical_NOG_BPCount: CCTE's Neurite Outgrowth Assay in rat cortical cells for Branch Point Count, Mundy Lab (AID 2284237).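 Note: branch points counted about two days after chemical exposure.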 The gist of the method: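 Measured 50.33 h after dosing, this morphology endpoint uses rat primary cortical cultures labelled for betaIII-tubulin. Branch points are quantified by high-content imaging, with DMSO as negative control and baseline.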

Assay [9] is described as follows: CCTE_Mundy_HCI_hNP1_Casp3_7: CCTE's Caspase-Glo 3/7 Assay in human neuroprogenitor cells for Apoptosis, Mundy Lab (AID 2284240). A digest of the protocol:
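Apoptosis is scored by activated caspase-3/7 luminescence in WA09-derived neural progenitor cells, measured 26.5 h after chemical dosing. Values represent gain of signal relative to DMSO vehicle.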

Assay [10] is described as follows: CCTE_Mundy_HCI_Cortical_Synap_Neur_Matur_NeuronCount: CCTE's Synaptogenesis and Neurite Maturation Assay in rat cortical cells for Neuron Count, Mundy Lab (AID 2284242; active = hit-call score of the fitted dose curve at least 0.9, where 1 is the maximum;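 note: hits reduce neuron count versus DMSO baseline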). A digest of the protocol: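 Neuron counts come from automated high-content imaging of Hoechst nuclei and MAP2/synaptophysin immunostaining at DIV 12, with loss of signal judged against DMSO. Cultures of rat cortical cells had glial growth arrested by AraC at DIV 5; chemical exposure began DIV 7.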

A short description of assay [11]: IUF_NPC2c_oligodendrocyte_migration_120hr: Leibniz Research Institute for Environmental Medicine (IUF) 120-hour Neural Progenitor Cell Migration Assay for Oligodendrocyte Migration (NPC2c) (AID 2284297).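 Note: O4-positive oligodendrocyte migration distance divided by radial glia migration distance.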 A digest of the protocol:
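Exposure runs 5 days from differentiation onset at 37C, seven concentrations plus solvent control, DMSO at most 0.1%, applied to primary hNPC spheres on laminin. After fixation, O4 immunostaining gives oligodendrocyte distance from the sphere core, relative to radial glia migration.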

Assay [12] is described as follows: IUF_NPC2a_radial_glia_migration_120hr: Leibniz Research Institute for Environmental Medicine (IUF) 120-hour Neural Progenitor Cell Migration Assay for Radial Glia Migration (NPC2a) (AID 2284298). A digest of the protocol: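 Migration distance in um, sphere core edge to migration-area edge, derived by nuclei-density algorithm from Hoechst images after 120 h compound exposure. Primary hNPC spheres differentiated on poly-D-lysine/laminin in N2 medium, 37C; medium half-replaced day 3.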

A short description of assay [13]: IUF_NPC2b_neuronal_migration_120hr: Leibniz Research Institute for Environmental Medicine (IUF) 120-hour Neural Progenitor Cell Migration Assay for Neuron Migration (NPC2b) (AID 2284300). A digest of the protocol: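 TUBB3-positive neurons are imaged after 120 h of differentiation, and their mean distance from the sphere edge is normalised to radial glia migration. Single 0.3 mm fetal hNPC spheres on poly-D-lysine/laminin received 7 compound concentrations, ≤0.1% DMSO, refreshed at day 3.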

Assay [14] can be described thus: IUF_NPC3_neuronal_differentiation_120hr: Leibniz Research Institute for Environmental Medicine (IUF) 120-hour Neuronal Differentiation Assay (NPC3) (AID 2284301). A digest of the protocol: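 Value is percent TUBB3-positive neurons among Hoechst-stained nuclei in the migration area, scored by trained CNN after 120 h differentiation. Primary hNPC spheres on poly-D-lysine/laminin, N2 medium, continuous dosing from day 0, half-refeed day 3; DMSO reference.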

Assay [15] can be described thus: IUF_NPC4_neurite_length_120hr: Leibniz Research Institute for Environmental Medicine (IUF) 120-hour Neuronal Morphology Assay for Neurite Length (NPC4) (AID 2284302). The gist of the method: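 Neurite length, the mean in um across TUBB3-stained neurons, is derived by skeletonization of high-content images after 120 h differentiation. Compound exposure, 7 concentrations plus solvent control, ran from plating of hNPC spheres on poly-D-lysine/laminin, with medium half-replaced on day 3.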

Assay [16] in a line: IUF_NPC4_neurite_area_120hr: Leibniz Research Institute for Environmental Medicine (IUF) 120-hour Neuronal Morphology Assay for Neurite Area (NPC4) (AID 2284305; active = hit-call score of the fitted dose curve at least 0.9, where 1 is the maximum). The gist of the method:
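Neurite area (pixels, nuclei excluded) of TUBB3-positive neurons from hNPC spheres differentiating 5 days under continuous exposure at 37 C, 5% CO2. High-content imaging; loss of signal versus DMSO control across 7 concentrations.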

The nature of assay [17]: IUF_NPC2-5_cytotoxicity_72hr: Cytotoxicity Assessment at 72 hours in the Leibniz Research Institute for Environmental Medicine (IUF) Neural Progenitor Cell Migration and Differentiation Assay for Cytotoxicity (NPC2-5) (AID 2284306; active = hit-call score of the fitted dose curve at least 0.9, where 1 is the maximum;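 note: LDH release into supernatant measured by resorufin fluorescence marking membrane damage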). A digest of the protocol: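 Membrane-integrity cytotoxicity at 72 h, read as LDH-driven resorufin fluorescence in supernatant. hNPC spheres from fetal cortex differentiate on coated plates in N2 medium, 37C, 5% CO2; seven serial compound concentrations plus solvent control (DMSO ≤0.1%).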

Assay [18] can be described thus: IUF_NPC2-5_cytotoxicity_120hr: Cytotoxicity Assessment at 120 hours in the Leibniz Research Institute for Environmental Medicine (IUF) Neural Progenitor Cell Migration and Differentiation Assay (NPC2-5) (AID 2284307; active = hit-call score of the fitted dose curve at least 0.9, where 1 is the maximum). A digest of the protocol:
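Membrane-integrity loss measured as LDH activity in medium supernatant via resazurin-to-resorufin fluorescence after 120 h exposure. hNPC spheres from GW 16-19 fetal cortex differentiated on poly-D-lysine/laminin, 37C, medium half-refreshed day 3; seven concentrations, DMSO max 0.1%.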

A short description of assay [19]: IUF_NPC2-5_cell_number_120hr: Cell Number Assessment at 120 hours in the Leibniz Research Institute for Environmental Medicine (IUF) Neural Progenitor Cell Migration and Differentiation Assay (NPC2-5) (AID 2284308).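 Note: count of Hoechst-stained nuclei in migration zone around plated human neural progenitor spheres.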 A digest of the protocol: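 Counting of all Hoechst-stained nuclei in the migration area at 120 h, versus DMSO control. Primary hNPC spheres differentiated on poly-D-lysine/laminin in N2 medium at 37C, dosed from day 0 (7 concentrations, DMSO ≤0.1%), half-refed day 3.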

Assay [20] is described as follows: IUF_NPC2-5_viability_120hr: Viability Assessment at 120 hours in the Leibniz Research Institute for Environmental Medicine (IUF) Neural Progenitor Cell Migration and Differentiation Assay (NPC2-5) (AID 2284312). The gist of the method:
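Alamar blue resorufin fluorescence read after 5 days of differentiation, with compound present from day 0 and replenished at day 3. Primary hNPC spheres on laminin-coated plates, 37C; seven concentrations plus solvent control, fitted against DMSO.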

The nature of assay [21]: CCTE_Mundy_HCI_iCellGluta_NOG_NeuriteLength: CCTE's Neurite Outgrowth Assay in iCellGluta cells for Neurite Length, Mundy Lab (AID 2284318; active = hit-call score of the fitted dose curve at least 0.9, where 1 is the maximum). A digest of the protocol: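 Automated high-content imaging of betaIII-tubulin (Alexa Fluor-488) and Hoechst-stained cells gave neurite length, normalized to the DMSO baseline.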
A short description of assay [22]: IUF_NPC1_cytotoxicity_72hr: Cytotoxicity Assessment at 72 hours in the Leibniz Research Institute for Environmental Medicine (IUF) Neural Progenitor Cell Proliferation Assay (NPC1) (AID 2284332; active = hit-call score of the fitted dose curve at least 0.9, where 1 is the maximum;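 note: rising LDH signal means more cytotoxicity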). The gist of the method:
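Cytotoxicity by LDH membrane-integrity assay on medium supernatants, fluorescence via resazurin reduction, after 3-day single exposure of primary hNPC spheres at 37C, pH 7.2-7.6 with growth factors. Fitted upward against baseline.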

A short description of assay [23]: CCTE_Mundy_HCI_iCellGluta_NOG_NeuriteCount: CCTE's Neurite Outgrowth Assay in iCellGluta cells for Neurite Count, Mundy Lab (AID 2284342; active = hit-call score of the fitted dose curve at least 0.9, where 1 is the maximum;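 note: chemical exposure about 48 hours starting 2 hours after plating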).

On to `CC(=O)[O-].[Tl+]`, for which the AC50 is 23.8 µM (active) in assay [1]; 31.9 µM (active) in assay [2]; 25.3 µM (active) in assay [3]; 30.1 µM (active) in assay [4]; 90 µM (active) in assay [6]; 50 µM (active) in assay [7]. Moreover, the AC50 in assay [8] was 50 µM (active); in [10], 15.4 µM (active); in assay [11] it was 59.4 µM (active); in assay [12], 44.2 µM (active); in assay [13] it was 33 µM (active); in assay [14], 50.1 µM (active). The AC50 in [15] is 34.6 µM (active); in assay [16] it was 30.9 µM (active); in [19], 35.4 µM (active); in assay [20], 21.6 µM (active); in assay [21], 2.79 µM (active); in [23] it was 2.26 µM (active). Moreover, the compound was called inactive in assay [5], in [9], in assay [17], in assay [18] and in assay [22].
